CHX counter = Cycloheximide Counterscreen for Small Molecule Inhibitors of Shiga Toxin; cell reporter, cycloheximide protein synthesis inhibition counterscreen; 300,000 compounds, 12% hits; AID 2314, 2010; max response, %; in the data active means max response mostly above about 13%, no sharp cut-off; inactive means mostly below about 14%; further: read at 38.3 µM for the half of the compounds with a filed dose
Pf growth 48h = Primary qHTS for delayed death inhibitors of the malarial parasite plastid, 48 hour incubation. 310,000 compounds, 5.9% hits. P. falciparum luciferase growth in erythrocytes, 48 h. Potency, µM (doses to about 28.7 µM), most hits filed as inhibitors
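Firefly luciferase activity from engineered P. falciparum reports growth; inhibitors lower the luminescent signal. Cultures contained 2% hematocrit erythrocytes at 0.1% final parasitemia.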
Pf growth 96h = Primary qHTS for delayed death inhibitors of the malarial parasite plastid, 96 hour incubation. Potency, µM (titrated, usually from 28.7 µM), most hits filed as inhibitors. 320,000 compounds, 6.9% hits. P. falciparum luciferase reporter growth, 96 h
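Two parasite generations (96 h, 37 C, 5% CO2) of compound exposure in infected erythrocytes (0.05% parasitemia, 2% hematocrit). Luciferase-reporter P. falciparum; decreased luminescence indicates inhibited growth, aimed at apicoplast-acting delayed death.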
Shiga inhibitor = A qHTS for Small Molecule Inhibitors of Shiga Toxin; inhibition, % at 38.7 µM; 290,000 compounds, 9.2% hits; Vero cells, Shiga toxin protein synthesis inhibition reporter; in the data active means inhibition mostly above about 28%, no sharp cut-off; inactive means mostly below about 43%
Numbers stand for hits; n = inactive; u = inconclusive; x = no result shown; [ ] = remark or other dose. Shown are actives, neighbours in structure and some others; about 21% of the full set was active somewhere. Unless noted, the call rests on the fitted dose curve; in most records, active means well fitted inhibition curve with a large enough effect; inconclusive means small, poorly fitted or top-dose-only effect, or another doubt; inactive means no such curve, though single readings can be large or run the other way.

SMILES	CHX counter	Pf growth 48h	Pf growth 96h	Shiga inhibitor
CC1CCc2nc(NC(=O)c3cc(C(C)(C)C)nn3C)sc2C1 (stereo not drawn)	n	u	8.28µM	n
CCN(c1ccc(C)cc1C)S(=O)(=O)c1nnc(NC(=O)C(C)C)s1	n	13µM	n	n
Cc1ccc(S(=O)(=O)N2CCN(C(=O)c3ccccc3Cc3ccccc3)CC2)c(C)c1	n	u	9.28µM	n
CC1CCN(C(=O)COC(=O)c2cc(Cl)c3c(c2)OCO3)CC1	x	n	n	x
O=C1Nc2ccc(Br)cc2C1(O)c1ccc(F)cc1 (stereo not drawn)	n	u	n	n
CC(=O)N[C@@H](Cc1ccc(O)cc1)C(=O)N[C@H](C(=O)N[C@@H](C)C(=O)N[C@H](C#N)CC(=O)O)C(C)C	x	n	n	x
O=C(Cn1cnc2c(oc3ccccc32)c1=O)c1ccccc1	54	n	n	53
COc1ccc(S(=O)(=O)NCCc2c[nH]c3ccc(C)cc23)cc1	n	n	n	n
O=C(N/N=C\c1ccc(CNS(=O)(=O)c2ccccc2)o1)C(=O)Nc1ccc(F)cc1	14	n	n	n
O=C(O)c1ccc(COc2ccc3ccccc3c2)o1	42.3	n	n	93.8
CC1CCC/C(=N\NC(=O)Nc2ccccc2)C1 (stereo not drawn)	27	n	u	53
CCOc1cccc(NC(=O)CSc2nc(C)c3c(c2C#N)CCCC3)c1	n	n	n	n
O=C(COC(=O)/C=C/c1ccc(Cl)cc1)Nc1ccc2[nH]c(=O)[nH]c2c1	x	n	n	x
Cc1ccc(C(=O)Nn2cnc3ccccc3c2=O)cc1C	44.4	n	n	82.9
C[C@@H]1C[C@H]2[C@@H]3C[C@H](F)C4=CC(=O)C=C[C@]4(C)[C@@]3(F)[C@@H](O)C[C@]2(C)[C@@]1(O)C(=O)CO	n	n	n	n
CCOC(=O)C1=C(C)NC(C)=C(C(=O)OCC)C1C(=O)OCC(=O)N(C)C	n	n	n	n
Cc1cc(N)n(-c2ncnc3scc(-c4ccc(Cl)cc4)c23)n1	n	u	u	n
CCC(C)NC(=O)COCc1cc(-c2ccc3c(c2)OCO3)on1 (stereo not drawn)	n	n[0.00184 µM]	n	n
CCCOC(=O)c1ccc(NC(=O)c2cc(=O)[nH]c3ccccc23)cc1	n	n	n	n
CCOC(=O)c1ccc(NC(=O)C2C3C=CC(O3)C2C(=O)O)cc1 (stereo not drawn)	n	n	n	n
CN(C)/C=C1\C(=O)N(c2ccc([N+](=O)[O-])cc2)N=C1c1ccccc1	32	n	n	93
CCn1cc(S(=O)(=O)NCCc2ccccc2OC)cn1	n	n	n	n
Cn1c(CSc2nc3ccccc3n2C)nc2ccccc21	19	n	n	n
COc1ccc(-c2[nH]ncc2CNCCc2ncccc2C)cc1F	n	n	u	n
O=C(Oc1ccc(-n2cnnn2)cc1)c1ccccc1	n	n	n	n
SMILES	CHX counter	Pf growth 48h	Pf growth 96h	Shiga inhibitor
O=[N+]([O-])c1cccc(C(=NCc2ccccc2)NO)c1	n	n	n	n
CC1CCCCC1NC(=O)c1cc2c(=O)n3ccccc3nc2n1C (stereo not drawn)	n	n	2.33µM	n
O=C(CN(C(=O)CCC(=O)Nc1ccccn1)c1ccc2c(c1)OCO2)NCc1ccc(F)cc1	n	u	n	n
Cc1cccc(NC(=O)NCc2ccc3c(c2)cc(C)n3C)c1	n	u	10µM	n
O=C(CCNS(=O)(=O)c1ccc(Cl)cc1)N1CCCCCC1	n	n	12µM	n
Oc1ccc(/C=N/NC(=S)Nc2cccnc2)cc1	48.2	n	n	81.5
CN1C(=O)C2(Nc3ccccc3-c3nc4ccccc4n32)c2ccccc21 (stereo not drawn)	n	8.3µM	n	n
CN([C@@H](C(=O)OC(C)(C)C)c1ccccc1)S(=O)(=O)c1cccc(S(=O)(=O)N(C)[C@@H](C(=O)OC(C)(C)C)c2ccccc2)c1	n	u	2.08µM	n
CCCn1c(O)c(N=NC(=O)CNC(=O)c2cccnc2)c2ccccc21	n	n	n	n
Cc1cc(-c2ccccc2)n2ncc(-c3ccccc3)c2n1	47	n	n	97
COC(=O)C1=C(C)NC(=O)CC1c1cc2c(cc1Br)OCO2 (stereo not drawn)	n	u	n	n
Fc1ccc(NC(=S)N2N=CCC2c2ccccc2)cc1 (stereo not drawn)	80.2	x	n	61.0
Cc1nnc2c3ccccc3c(-c3ccc(O)cc3)nn12	n	x	n	n
O=C(CN(Cc1ccccc1)C(=O)CCC(=O)Nc1nccs1)NCC1CCCO1 (stereo not drawn)	n	n	n	n
COc1ccc(CCNC(=S)NCCc2ccc(OC)c(OC)c2)cc1OC	n	6.6µM	13µM	n
CNC(=S)NCCc1ccc(OC)c(OC)c1	n	n	n	n
CCC(=O)NC(=S)Nc1ccc(NC(=O)c2ccc(OC)cc2)cc1	n	n	u	n
CC(=O)Nc1ccc(N(CC(O)Cn2c3ccccc3c3ccccc32)S(=O)(=O)c2ccc(C)cc2)cc1 (stereo not drawn)	n	9.3µM	n	n
CC(=O)N1N=C(c2ccco2)CC1c1ccc(C)cc1 (stereo not drawn)	n	n	n	n
Cc1ccccc1C(=O)NC(CC(C)C)C(=O)OCC(=O)c1c(N)n(C)c(=O)n(C)c1=O (stereo not drawn)	n	1µM	u	n
COc1ccc(CNC(=O)CSc2nc(SC)ns2)cc1	n	n	n	n
C/C(=N\NC(=O)CCCNc1ccc(C)cc1)c1ccccn1	n	u	u	n
CC(C)(C)c1ccc(C(=O)Nc2ccc(S(=O)(=O)Nc3cnc4ccccc4n3)cc2)cc1	n	13.1µM	n	n
CCCNc1c(NS(=O)(=O)c2c(F)c(F)c(F)c(F)c2F)c(=O)oc2ccccc12	n	n	n	n
O=C(Cn1cnc2c(nnn2Cc2ccccc2)c1=O)N1CCCc2ccccc21	n	u	12µM	n
SMILES	CHX counter	Pf growth 48h	Pf growth 96h	Shiga inhibitor
COc1ccc2nc(NC(=O)CCNC(=O)c3ccco3)sc2c1	x	n	n	x
O=C(CCCNS(=O)(=O)c1cccs1)N1CCN(c2ccc(F)cc2)CC1	n	n	n	n
Cc1ccc2[nH]c(=O)c(COC(=O)c3cccs3)cc2c1	n	n	n	n
CC1=C(C(=O)OC2CCCCCCC2)C(c2cc3c(cc2Br)OCO3)CC(=O)N1 (stereo not drawn)	n	10µM	x	n
O=C(Nc1ccnn1C1CCN(C(=O)CCc2ccc(F)cc2)CC1)C1CCOC1 (stereo not drawn)	20	u	n	n
CCCCn1c(N)c(N(CC(C)C)C(=O)c2oc3c(Cl)cccc3c2C)c(=O)[nH]c1=O	x	u	n	x
COc1ccc2cc(C(=O)C3CCCN(C(=O)c4cccnc4)C3)ccc2c1 (stereo not drawn)	n	n	12µM	n
COC(=O)c1ccc(-c2nc3ccccc3o2)cc1	13.3	n	u	n
CCC(C)NC(=O)/C=C1\Sc2ccccc2NC1=O (stereo not drawn)	12.8	n	u	n
CC12CCC(c3n[nH]c(=S)nc31)C2(C)C (stereo not drawn)	n	n	n	n
CC(C)c1ccc(NC(=O)CN2C(=O)NC3(CCCC3)C2=O)cc1	n	n	n	n
CC(C)S(=O)(=O)c1csc(NC(=O)Nc2cc(Cl)ccc2Cl)c1Cl	n	u	u	n
O=C1c2ccccc2NC(c2cccc([N+](=O)[O-])c2)N1O (stereo not drawn)	n	u	8.28µM	n
COc1ccc(/C=N/NC(=O)c2ccccc2)cc1CN1CCN(c2ccc(F)cc2)CC1	12	n	n	n
O=C(COc1ccc(Cl)cc1Cl)NC(=S)N1CCCc2ccccc21	43.4	x	n	66.9

Bioassay records as filed in PubChem BioAssay.
